Rows were chosen to be rich in hits. Some 5.2% of all compounds tested hit in one or more screens of this group.
VDR inh = blocks the human vitamin D receptor; VDR-SRC2-3 peptide fluorescence polarization, 2 h; Potency, µM, for the others: max response, negative = inhibition, most hits filed as inhibitors; hit rate 0.93% among 400,000; AID 504847
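Compounds are added to VDR with labelled SRC2-3 coactivator peptide and held 2 h at room temperature. Inhibition of the VDR–peptide interaction is then read as a change in fluorescence polarization.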
Sfp inh = Sfp phosphopantetheinyl transferase inhibition | Q9F4F7 | Biochemical Sfp PPTase activity, qHTS | Potency, µM, for inactives: largest response in the series, negative = inhibition, hits mostly inhibitors | hit rate 3.5% among 310,000;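 further: the enzyme is Sfp with the accession as filed and its product quenches rhodamine fluorescence; 0% = enzyme reaction without inhibitor and -100% = no enzyme wells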
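Buffer: 50 mM Hepes-Na pH 7.6, 10 mM MgCl2, 0.01% Nonidet P-40, 0.01% BSA. Enzyme 15 nM, pre-exposed to compound 15 min; substrates then added and fluorescence change tracked over 30 min.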
TrxR1 inh = blocks rat thioredoxin reductase 1. recombinant rTrxR1, NADPH fluorescence consumption, selenite substrate. Potency, µM (series often up to 114 µM), without a hit: at the top dose activity change, negative = inhibition, usual class: inhibitors. hit rate 1% among 390,000; further: nearly all actives have a fitted effect of over 65% in size
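Rat TrxR1 (90 nM in the dispensed reagent) was pre-reduced with 400 uM NADPH for 5 min at room temperature, then incubated with compound for 15 min. After 400 uM selenite was added, NADPH fluorescence (Ex 340/Em 450 nm) was followed for 8 min.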
TrxR1 substrate = substrates of rat thioredoxin reductase 1. O89049. purified TrxR1 substrate turnover, NADPH consumption readout. Potency, µM (highest dose often 114 µM), for inactives: at the highest dose activity change, negative = substrate turnover. hit rate 0.01% among 390,000. AID 588456; further: nearly all actives have a fitted effect of over 50% in size
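Rat TrxR1, dispensed at 90 nM, was prereduced with 400 uM NADPH (final) for 5 min at ~22 deg C, then incubated with compound 15 min before 400 uM selenite. A first-read NADPH fluorescence drop versus no-compound background flagged substrates.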
IDH1 R132H inh = inhibitors of human mutant IDH1 R132H | Potency, µM (top dose mostly 76.6 µM), for inactives: at the top dose activity change, negative = inhibition, most hits filed as inhibitors | O75874 | AID 602179 | IDH1-R132H enzyme, NADPH consumption, diaphorase/resazurin fluorescence | hit rate 0.093% among 390,000; further: nearly all actives have a fitted effect of over 65% in size
Target sequence (O75874 whole entry R132H, stated change not applied): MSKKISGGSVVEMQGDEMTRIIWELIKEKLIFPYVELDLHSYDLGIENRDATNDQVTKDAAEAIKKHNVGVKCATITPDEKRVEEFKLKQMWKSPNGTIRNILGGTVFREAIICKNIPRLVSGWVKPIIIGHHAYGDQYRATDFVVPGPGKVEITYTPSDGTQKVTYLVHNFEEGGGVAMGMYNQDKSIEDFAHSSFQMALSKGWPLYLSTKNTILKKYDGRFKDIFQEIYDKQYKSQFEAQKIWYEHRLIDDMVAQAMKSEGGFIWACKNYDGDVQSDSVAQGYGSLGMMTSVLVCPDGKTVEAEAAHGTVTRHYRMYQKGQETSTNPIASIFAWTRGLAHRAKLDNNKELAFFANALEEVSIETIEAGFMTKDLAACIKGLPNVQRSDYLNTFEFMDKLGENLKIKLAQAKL
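IDH1-R132H (0.5 ug/mL dispensed) in pH 7.5 Tris buffer was preincubated 30 min with compound, then given a substrate mix of 0.016 mM NADPH and 2 mM alpha-KG for 80 min at room temperature; remaining NADPH was read by diaphorase/resazurin fluorescence.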
PLK1 PBD inh = PLK1 (human) polo-box domain binding inhibition; Potency, µM, inactives show max response, negative = inhibition, actives largely listed as inhibitors; Plk1 PBD binding of FITC phosphopeptide, fluorescence polarization; hit rate 2.8% among 360,000; further: series mostly up to about 57 µM; nearly all actives have a fitted effect of over 65% in size
Numbers without * were called inactive; [ ] = another dose, or the depositor's remark. The call rests on the fitted dose curve; in most records, active means well fitted curve in the direction sought with a large enough effect; inconclusive means small, poorly fitted or top-dose-only effect, or another doubt; inactive means no such curve, though single readings can be large; an effect the other way counts as inactive or inconclusive. Unless noted, on the % scale 0 is the no-effect control and ±100 the full control effect; potency means the concentration at half of the fitted maximal effect.

O=C(Nc1cccc([N+](=O)[O-])c1)c1ccc(CSc2ccccc2)cc1 was read as VDR inh 9%, Sfp inh 9%, TrxR1 inh 4%, TrxR1 substrate -6%, IDH1 R132H inh 0% and PLK1 PBD inh -6%.
For COc1ccccc1CN(C)C(=O)c1cccc(S(=O)(=O)N2CCCC2)c1 the results were VDR inh 18%, TrxR1 inh 9%, TrxR1 substrate 5%, IDH1 R132H inh 17% and PLK1 PBD inh 0%.
C=CC(C1=CC(=O)C(OC)=C(OC)C1=O)c1ccccc1 (stereo not drawn) was read as VDR inh 1µM* and Sfp inh 1.8µM*.
Screening COc1cccc(-c2cnc3c(NC(C)=O)cc(-c4cc(OC)c(OC)c(OC)c4)cn23)c1 returned PLK1 PBD inh -20%.
For CCCCc1ccc(NC(=O)CSC2=C(C#N)C(c3ccco3)C3=C(CCCC3=O)N2)cc1 (stereo not drawn) the results were VDR inh -5%, Sfp inh 7.9µM*, TrxR1 inh -24%, TrxR1 substrate -6%, IDH1 R132H inh -6% and PLK1 PBD inh -2%.
Screening CCCCN(C)CCNC(=O)c1cc(-c2cccnc2)nc2ccc(S(=O)(=O)N3CCC(C)CC3)cc12 returned VDR inh inconclusive, Sfp inh 3%, TrxR1 inh -20%, TrxR1 substrate -9%, IDH1 R132H inh 0% and PLK1 PBD inh 27µM*.
CCCNC(=O)CN1C(=O)NC(Cc2c[nH]c3ccccc23)C1=O (stereo not drawn) was read as VDR inh inconclusive, Sfp inh -6%, TrxR1 inh 29%[57.1 µM], TrxR1 substrate -9%, IDH1 R132H inh 14% and PLK1 PBD inh 27µM*.
For CC(C)(C)OC(=O)[C@H](Cc1ccccc1)NC(=O)c1nc[nH]c1C(=O)N1CCN(C(=O)OC(C)(C)C)CC1 the results were VDR inh -14%, Sfp inh 18%, TrxR1 inh 6%, TrxR1 substrate -2%, IDH1 R132H inh 3% and PLK1 PBD inh 1%.
`COc1ccc(-c2cc(C(=O)Nc3ccccc3O)c3ccccc3n2)cc1OC` gave VDR inh 1%, Sfp inh 6%, TrxR1 inh -6%[57.1 µM], TrxR1 substrate -8%[57.1 µM], IDH1 R132H inh 1% and PLK1 PBD inh -20%.
For Cc1ccc(SC(=O)c2c(C)noc2-c2cc(C)on2)cc1 the results were VDR inh inconclusive, Sfp inh -17%, TrxR1 inh 40µM*, TrxR1 substrate -6%, IDH1 R132H inh 5% and PLK1 PBD inh inconclusive.
CN(C)c1ccc(C=O)c(O)c1 was read as TrxR1 inh -24% and TrxR1 substrate -21%.
`CC(C)[C@H](NC(=O)c1ccccc1Cl)C(=O)Nc1nc(-c2ccccn2)cs1` gave VDR inh -18%, Sfp inh inconclusive, TrxR1 inh 10%, TrxR1 substrate 5%[57.1 µM], IDH1 R132H inh -1% and PLK1 PBD inh -4%.
Cc1ccc(OCCN2C(=O)S/C(=C\c3ccc(C)o3)C2=O)cc1 was read as VDR inh inconclusive, Sfp inh 18µM*, TrxR1 inh -29%, TrxR1 substrate -6%, IDH1 R132H inh -3% and PLK1 PBD inh 8%.
Screening CCOc1ccc(CCNC(=O)c2cccs2)cc1OCC returned VDR inh -17%, Sfp inh 19%, TrxR1 inh 19%, TrxR1 substrate -1%, IDH1 R132H inh 4% and PLK1 PBD inh -11%.
Screening CCOC(=O)N1CCN(C(=O)c2c(C)nn(-c3cccc(C)c3)c2-n2cccc2)CC1 returned VDR inh -5%, TrxR1 inh 3%[57.1 µM], TrxR1 substrate -2%[57.1 µM] and IDH1 R132H inh -4%.
For O=C(Cn1ccc(=O)[nH]c1=O)NCCO the results were VDR inh -14%, Sfp inh 18%, TrxR1 inh 27%[57.1 µM], TrxR1 substrate 0%[57.1 µM], IDH1 R132H inh 4% and PLK1 PBD inh -5%.
Screening CN(C1=C(NC(=O)c2ccccc2)C(=O)c2ccccc2C1=O)C1CCS(=O)(=O)C1 (stereo not drawn) returned VDR inh -20%, Sfp inh 20µM*, TrxR1 inh 50µM*, TrxR1 substrate -3%, IDH1 R132H inh 28% and PLK1 PBD inh inconclusive.
CCOc1ccc(N(C(=O)Cn2nnc3ccccc32)C(C(=O)NCc2ccccc2)c2ccc(OC)cc2)cc1 (stereo not drawn) was read as VDR inh 8%, TrxR1 inh 28%, TrxR1 substrate 18% and IDH1 R132H inh -3%.
COc1ccc(CCNC(=O)CNC(=O)c2nn(-c3ccc(OC)c(OC)c3)c(=O)c3ccccc23)cc1OC was read as VDR inh 15%, Sfp inh 28%, TrxR1 inh -1%[57.1 µM], TrxR1 substrate -1%[57.1 µM], IDH1 R132H inh -5% and PLK1 PBD inh 7%.
Cc1ccc(NC(=O)CCSCCC(=O)Nc2ccc(C)c(C)c2)cc1C was read as VDR inh -2%, Sfp inh 5%, TrxR1 inh 3%, TrxR1 substrate -1%, IDH1 R132H inh 3% and PLK1 PBD inh -15%.
For COc1cc(NC(=S)Nc2ncccc2C)cc(OC)c1OC the results were VDR inh -19%, Sfp inh 50µM*, TrxR1 inh inconclusive, TrxR1 substrate 7%, IDH1 R132H inh 21% and PLK1 PBD inh -13%.
Screening CCCC(C(=O)NCc1cccc(Cl)c1)N1Cc2ccccc2C1=O (stereo not drawn) returned VDR inh 6%, TrxR1 inh 9%, TrxR1 substrate -3% and IDH1 R132H inh 5%.
`O=[N+]([O-])c1c(NCCO)cc(N2CCC3(CC2)OCCO3)c2nonc12` gave VDR inh 2%, Sfp inh -16%, TrxR1 inh -7%, TrxR1 substrate -17%, IDH1 R132H inh 7% and PLK1 PBD inh -19%.
CN1C(=O)C(=O)/C(=C(/O)c2ccccc2)C1c1ccc(Br)cc1 (stereo not drawn) was read as VDR inh -7%, Sfp inh 15%, TrxR1 inh -1%, TrxR1 substrate -13%, IDH1 R132H inh 6% and PLK1 PBD inh -5%.
`CC(c1ccccc1)C1C(C#N)=C(N)SC(N)=C1C#N` (stereo not drawn) gave VDR inh -19%, Sfp inh 22µM*, TrxR1 inh 20%[57.1 µM], TrxR1 substrate 16%[57.1 µM], IDH1 R132H inh -4% and PLK1 PBD inh -27%.
N=NC(=O)c1ccccc1Nc1c(O)[nH]c2ccccc12 was read as VDR inh -2%, TrxR1 inh -3%[11.4 µM], TrxR1 substrate -2%[11.4 µM], IDH1 R132H inh 4% and PLK1 PBD inh 2%.
O=C1NN(c2ccccc2)C(=O)/C1=C\c1coc2ccc(O)cc2c1=O was read as VDR inh 22µM*, Sfp inh 79µM*, TrxR1 inh inconclusive, TrxR1 substrate -8%, IDH1 R132H inh 1% and PLK1 PBD inh inconclusive.
